Source: PubChem BioAssay AID743380 (National Center for Advancing Translational Sciences (NCATS), 2014)
Calls of active or inactive are those of the source. Calls follow the shape of the full dose curve.

Biological target: Phosphatidylinositol 4-phosphate 5-kinase type-1 alpha (Homo sapiens) (UniProt Q99755)
Assay: qHTS for Inhibitors of PI5P4K: PI4P5K-alpha 32P-ATP TLC Secondary Assay for Probe SAR
Settings: recombinant PI4P5K-alpha, 32P-ATP TLC phosphorimager
Description: In addition to finding PI5P, we discovered the type II phosphatidylinositol 5-phosphate 4-kinase (PI5P4K) family (alpha, beta, gamma isoforms) that catalyze the conversion of PI5P to PI(4,5)P2. Alternatively, PI(4,5)P2 can also be synthesized through phosphatidylinositol-4-phosphate (PI4P) by the type I phosphatidylinositol 4-phosphate 5-kinases (PI4P5K). These PI5P4K enzymes therefore represent one way by which cells can regulate endogenous PI5P levels and play important roles in insulin signaling and in stress responses. […] A qHTS PI5P4K-alpha ADP-Glo assay was developed to identify specific modulators of human PI5P4K, phosphatidylinositol-5-phosphate 4-kinase (Type II PIPK). To confirm that the active compounds and their analogs were true and selective inhibitors, a secondary Thin-layer Chromatography (TLC) assays against recombinant PI5P4K-alpha, PI4P5K-alpha or PI5P4K-beta that utilize a radioactively labeled ATP were developed. The data herein is the result of the PI4P5K-alpha TLC assay. […]
The kinase reaction was carried out in a total of 50 microL of kinase buffer (50 mM HEPES pH 7.4 and 10 mM MgCl2) containing 20 microM of the lipids that were suspended by sonication. […] The radiolabeled product, PI(4,5)P2, was quantified with a phosphorimager (Molecular Dynamics, STORM840, GE Healthcare, Waukesha, WI, USA).

Sequence of Phosphatidylinositol 4-phosphate 5-kinase type-1 alpha (Homo sapiens) (Q99755 whole entry, looked up): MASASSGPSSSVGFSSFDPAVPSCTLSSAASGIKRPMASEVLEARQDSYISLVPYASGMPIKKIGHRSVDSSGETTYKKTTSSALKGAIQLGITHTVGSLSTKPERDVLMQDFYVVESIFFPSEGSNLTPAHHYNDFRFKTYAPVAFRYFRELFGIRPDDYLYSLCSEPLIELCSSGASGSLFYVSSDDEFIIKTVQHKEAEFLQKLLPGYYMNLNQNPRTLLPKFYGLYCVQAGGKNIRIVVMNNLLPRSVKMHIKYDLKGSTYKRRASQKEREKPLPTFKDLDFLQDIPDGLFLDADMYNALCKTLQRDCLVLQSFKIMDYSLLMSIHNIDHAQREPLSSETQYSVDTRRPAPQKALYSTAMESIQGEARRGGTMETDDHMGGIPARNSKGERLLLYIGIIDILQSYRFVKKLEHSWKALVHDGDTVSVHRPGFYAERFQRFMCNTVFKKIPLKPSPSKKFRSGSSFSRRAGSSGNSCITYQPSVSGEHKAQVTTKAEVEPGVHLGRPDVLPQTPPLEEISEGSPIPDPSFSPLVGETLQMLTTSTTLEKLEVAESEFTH

Row | SMILES | Potency
1 | O=C1Nc2ccc(C(=O)c3ccco3)cc2/C1=C/c1cc(Cl)c(O)c(Cl)c1 | 498 nM (active)
